From PubChem BioAssay
Hits are enriched below; roughly 3.8% of the tested compounds scored in any of these assays.
esBAF inh – SWI/SNF esBAF complex inhibition; reporter increase, % at 12.5 µM; AID 602393; hit rate 2% among 350,000; mouse ES cells, Bmi1-luciferase knock-in reporter, 24 h; 100% = twice the neutral-well signal; in the data active = activation above about 40%; inconclusive = no clear call, values can overlap the other calls;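 also: a rise in the Bmi1 reporter signal indicates esBAF inhibition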
Wnt act – activators of Wnt/beta-catenin signaling; hit rate 1.2% among 300,000; activation, % at 9.35 µM; Wnt/beta-catenin reporter cell assay, activator, plate reader; in the data active = activation above about 30%, passing the limit was not always enough; inconclusive = no clear call, values can overlap the other calls
MITF act – MITF TRPM1 promoter activation in melanoma cells | SK-MEL-5 TRPM1-promoter luciferase, 24 h; % of positive control, neutral wells = 0 | activation, % at 12.5 µM | hit rate 0.75% among 300,000 | AID 588334;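 active = mean activation of at least 80% with every replicate also reaching 80%; inconclusive = mean reaches 80% but some replicate falls short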
HSF-1 act – increases HSF-1 driven luciferase reporter signal. NIH3T3-HGL HSF-1 luciferase reporter, MG132, 8 h; 100% = twice DMSO control signal. activation, % at 9 µM. hit rate 1.7% among 300,000. AID 504408;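 active = mean replicate activation of at least 50% with a set share of replicates each reaching 50%; inconclusive = only one of those two conditions met; inactive = mean below 50% and too few replicates reaching it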
HSF1 inh – HSF1 inhibition; AID 2098; activity change, negative = inhibition, % at 7.5 µM (by protocol); hit rate 0.77% among 300,000; NIH3T3-HGL HSE-luciferase, MG132-induced, luminescence 8 h; stronger effect = lower value;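 active = more than half of replicate wells show activity change below -50%, luminescence cut by over half; inconclusive = some wells, but at most half, below -50%; inactive = no replicate well below -50%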;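 also: luciferase reports HSF-1 transcriptional activity via heat shock element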
A number is an active result.

CCOC(=O)C1(Cc2cccc(OC)c2)CCCN(C(=O)CCN2CCCO2)C1 (stereo unspecified) was read as esBAF inh 68, Wnt act inactive, MITF act inactive, HSF-1 act inactive and HSF1 inh inactive.
O=C(Nc1cccc(Cl)c1)c1ccc(Cn2cc(Cl)cn2)cc1 was read as MITF act inactive, HSF-1 act 53.1 and HSF1 inh inactive.
Screening CN(C)C(=O)C[C@@H]1CC[C@H]2[C@@H](COC[C@@H](O)CN2C(=O)C2CCCC2)O1 returned esBAF inh inactive.
Screening COc1ccc2c(c1)CC/C(=C/c1ccncc1)C2=O returned esBAF inh inactive, MITF act inactive, HSF-1 act inactive and HSF1 inh inactive.
Screening NC(=O)c1c(NC(=O)c2ccccc2Cl)sc2c1CCC2 returned esBAF inh inconclusive, Wnt act inactive, HSF-1 act inactive and HSF1 inh inactive.
For Nc1c(-c2ccccc2)cnn1-c1cccc(C(F)(F)F)c1 the results were esBAF inh 54 and MITF act inactive.
`CC(C)(C)C(=O)Nc1nc(-c2ccc3c(c2)OCO3)cs1` gave MITF act inconclusive, HSF-1 act 53.9 and HSF1 inh inactive.
Screening CC(Sc1nc2ccccc2s1)C(=O)Nc1nnc(C(C)C)s1 (stereo unspecified) returned esBAF inh inactive, MITF act inactive, HSF-1 act inactive and HSF1 inh -63.
`O=C(C[C@H]1C[C@@H]2c3cc(NC(=O)c4ccc5c(c4)OCO5)ccc3O[C@@H]2[C@H](CO)O1)NC1CCCCC1` gave esBAF inh inactive.
Screening Cc1c(C(=O)c2ccccc2)oc2ccc3ccccc3c12 returned esBAF inh inactive, Wnt act 50.0, HSF-1 act inactive and HSF1 inh inactive.
Cc1ccc(S(=O)(=O)N(C)C[C@H]2OCCCC[C@H](C)Oc3ccc(NC(=O)Nc4ccccc4)cc3C(=O)N([C@@H](C)CO)C[C@@H]2C)cc1 was read as esBAF inh inactive.
Screening Cc1ccccc1C(=O)NC1CCCCN(C)C1=O (stereo unspecified) returned Wnt act inactive.
For CC(=O)N1CCN(c2ccc(NC(=O)c3ccccc3Cl)cc2)CC1 the results were esBAF inh inactive, Wnt act inactive, MITF act inactive, HSF-1 act inactive and HSF1 inh inactive.
COc1ccc(NC(=O)Nc2ccc3c(c2)[C@H]2C[C@H](CC(=O)NCCc4ccccc4)O[C@@H](CO)[C@H]2O3)cc1 was read as esBAF inh inactive.
Screening CN1C(=O)c2cc(NC(=O)c3cccc(F)c3)ccc2OC[C@H]2O[C@H](CC(=O)NCc3ccccc3)CC[C@H]21 returned esBAF inh inactive.
`CC(C)NC(=O)c1cc(-c2ccc(Br)cc2)on1` gave esBAF inh inactive, MITF act 111, HSF-1 act inactive and HSF1 inh inactive.
CS(=O)(=O)N1N=C(c2ccc(Br)cc2)CC1c1ccc2c(c1)OCO2 (stereo unspecified) was read as esBAF inh 54, MITF act inconclusive, HSF-1 act 77 and HSF1 inh inactive.
Screening Cc1ccccc1/C=N/Nc1nc2ccccc2[nH]1 returned Wnt act inactive, MITF act inactive, HSF-1 act 229 and HSF1 inh inactive.
`Cc1cc2c(cc1C)NC(=O)CC(c1ccccc1)=N2` gave Wnt act inactive and MITF act inactive.
For Cc1ccc(NC(=S)NC(=O)C2CC2)c(C)c1 the results were esBAF inh 50, Wnt act inactive, MITF act inactive, HSF-1 act inactive and HSF1 inh inactive.
Screening Cc1ccccc1Cn1cc(S(=O)(=O)c2ccc(C(C)C)cc2)c(=O)c2cc3c(cc21)OCO3 returned esBAF inh inactive, Wnt act inactive, MITF act inactive, HSF-1 act 78 and HSF1 inh inactive.
For O=C(C[C@@H]1CC[C@@H]2[C@H](COC[C@@H](O)CN2C(=O)Nc2ccc(F)cc2)O1)NCCc1ccncc1 the results were esBAF inh inactive.
COc1cccc(NC(=O)N(C)C[C@H]2Oc3cc(-c4ccccc4OC)ccc3S(=O)(=O)N([C@@H](C)CO)C[C@H]2C)c1 was read as esBAF inh inactive.
`O=C(Nc1ccc2c(c1)CCC2)c1c(F)cccc1Cl` gave Wnt act inactive, MITF act 88, HSF-1 act inactive and HSF1 inh inactive.
COc1ccc(-c2csc(NC(=O)C3=COCCO3)n2)cc1OC was read as esBAF inh 66, Wnt act 35 and MITF act inactive.
`O=C(CSc1ncccn1)N1CCCc2ccccc21` gave Wnt act inactive, MITF act inactive, HSF-1 act inactive and HSF1 inh inactive.
Screening Cc1ccc(NC(=O)c2cnc3ccccc3n2)cc1C returned esBAF inh inactive, Wnt act 42, HSF-1 act 62 and HSF1 inh inactive.
For C[C@@H]1CCCCO[C@H](CN(C)C(=O)Nc2ccccc2)[C@@H](C)CN([C@@H](C)CO)C(=O)c2cc(NS(C)(=O)=O)ccc2O1 the results were esBAF inh inactive.
For CC(C)c1ccc(/C=N/NC(=O)c2cccc(Cl)c2)cc1 the results were Wnt act inactive, MITF act inactive, HSF-1 act 55 and HSF1 inh inactive.
`O=C(/C=C\Nc1ccc(Cl)cn1)c1ccc(Br)cc1` gave Wnt act 36, MITF act 103, HSF-1 act inactive and HSF1 inh inactive.
`CCN1/C(=C\C=C(C(C)=O)C(C)=O)Sc2ccccc21` gave Wnt act inactive, MITF act inactive, HSF-1 act inactive and HSF1 inh inactive.
Screening C[C@@H]1CN([C@@H](C)CO)C(=O)c2cc(NS(=O)(=O)c3ccc(F)cc3)ccc2O[C@@H](C)CCCCO[C@H]1CN(C)S(=O)(=O)c1cccs1 returned esBAF inh inactive.
Cc1ccc(S(=O)(=O)N(C)C)cc1NC(=O)COC(=O)/C=C/c1ccc2ccccc2n1 was read as Wnt act inactive, MITF act inactive, HSF-1 act 76 and HSF1 inh inactive.
O=C(NCC1CC1)Nc1ccc(Cl)cc1 was read as esBAF inh 68, Wnt act inactive, MITF act inconclusive, HSF-1 act inactive and HSF1 inh inactive.
Cc1noc(C)c1-c1csc(N2CCC(C(N)=O)CC2)n1 was read as esBAF inh 74, Wnt act inactive and MITF act inactive.
`COc1ccc(NC(=O)Nc2ccc3c(c2)C(=O)N([C@@H](C)CO)C[C@H](C)[C@@H](CN(C)S(=O)(=O)c2ccc(F)cc2)OCCCC[C@H](C)O3)cc1` gave esBAF inh inactive.
O=C(NCCCCc1ccccc1)c1cccc(NC(=O)c2ccccc2)c1 was read as esBAF inh inactive, Wnt act inactive and MITF act inactive.
For O=S(=O)(c1cccc(-c2nnc(SCc3nc4ccccc4s3)o2)c1)N1CCOCC1 the results were esBAF inh inactive, MITF act inactive, HSF-1 act 54 and HSF1 inh inactive.
Screening CCOc1cc(/C=N/NC(=O)C(=O)N/N=C/c2ccc(O)c(OCC)c2)ccc1O returned esBAF inh inactive, Wnt act inactive, HSF-1 act inactive and HSF1 inh inactive.
`O=C(O)c1cc2nc3c(c(C(F)(F)F)n2n1)CCCC3` gave esBAF inh inactive, Wnt act inactive, MITF act inactive, HSF-1 act inactive and HSF1 inh inactive.
Cc1ccccc1-c1ccc2c(c1)O[C@@H](CN(C)C(=O)c1ccccn1)[C@H](C)CN([C@@H](C)CO)S2(=O)=O was read as esBAF inh inactive.
